Assay results: PubChem BioAssay
Values joined by “and” are separate entries in the source; they are usually repeats but may differ in a detail not shown here. Equal entries are not always repeated. Inconclusive results are not listed. Active and inactive are the calls of the source. Cut-off read from the data, not from the text of the source, unless noted: active = parasite load remaining mostly below about 12% (no sharp cut-off); inactive = mostly above about 10%.

Experiments:
[1] = compounds altering viability of human ES cells (AID 493140; call rule not given here;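 note: cells exposed to compounds for four days before counting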); conditions: human embryonic stem cell survival screen; stronger effect = higher value
[2] = viability loss with induced miR-34 in A549 – imaging, A549 dox-inducible miR-34, nuclei and caspase counts, primary screen (AID 1347080;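 active = compounds whose cell count with miR-34 switched on is under 0.7 times the count with it off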); conditions: A549 miR-34 inducible, Hoechst nuclei count, 48 h
[3] = target: ATP-dependent translocase ABCB1 (Homo sapiens) (UniProt P08183); experiment: P-glycoprotein substrate transport blockade – cell-based (AID 377; in the data active = fluorescence slope change above about 50%); conditions: MDR1-expressing cells, fluorescent substrate accumulation slope; stronger effect = higher value; concentration not given here
[4] = P. berghei load reduction in hepatocytes – cell-based, HepG2, luciferase luminescence, HepG2 viability, primary screen (AID 624349);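 note: 100% = mean of DMSO negative control wells on the same plate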; conditions: P. berghei liver stage in HepG2, luciferase luminescence, concentration not given here; parasite load remaining: stronger effect = lower value; viability: measured here: HepG2 viability without parasites
[5] = chitosan synthesis blockers in C. neoformans – flow cytometry, Cibacron Brilliant Red staining (AID 1347148; call rule not given here;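 note: compound exposure lasted three days at 37 degrees C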); conditions: Cryptococcus neoformans chitosan, stronger effect = lower value; at 10 µM unless noted
[6] = measured here: relative caspase fold change +Dox/-Dox
[7] = measured here: total cells with miR-34 induction, stronger effect = lower value
[8] = measured here: total cells without miR-34 induction
[9] = stronger effect = lower value, cell number ratio, induced over uninduced

Chain of ATP-dependent translocase ABCB1 (Homo sapiens) (P08183 whole entry, looked up): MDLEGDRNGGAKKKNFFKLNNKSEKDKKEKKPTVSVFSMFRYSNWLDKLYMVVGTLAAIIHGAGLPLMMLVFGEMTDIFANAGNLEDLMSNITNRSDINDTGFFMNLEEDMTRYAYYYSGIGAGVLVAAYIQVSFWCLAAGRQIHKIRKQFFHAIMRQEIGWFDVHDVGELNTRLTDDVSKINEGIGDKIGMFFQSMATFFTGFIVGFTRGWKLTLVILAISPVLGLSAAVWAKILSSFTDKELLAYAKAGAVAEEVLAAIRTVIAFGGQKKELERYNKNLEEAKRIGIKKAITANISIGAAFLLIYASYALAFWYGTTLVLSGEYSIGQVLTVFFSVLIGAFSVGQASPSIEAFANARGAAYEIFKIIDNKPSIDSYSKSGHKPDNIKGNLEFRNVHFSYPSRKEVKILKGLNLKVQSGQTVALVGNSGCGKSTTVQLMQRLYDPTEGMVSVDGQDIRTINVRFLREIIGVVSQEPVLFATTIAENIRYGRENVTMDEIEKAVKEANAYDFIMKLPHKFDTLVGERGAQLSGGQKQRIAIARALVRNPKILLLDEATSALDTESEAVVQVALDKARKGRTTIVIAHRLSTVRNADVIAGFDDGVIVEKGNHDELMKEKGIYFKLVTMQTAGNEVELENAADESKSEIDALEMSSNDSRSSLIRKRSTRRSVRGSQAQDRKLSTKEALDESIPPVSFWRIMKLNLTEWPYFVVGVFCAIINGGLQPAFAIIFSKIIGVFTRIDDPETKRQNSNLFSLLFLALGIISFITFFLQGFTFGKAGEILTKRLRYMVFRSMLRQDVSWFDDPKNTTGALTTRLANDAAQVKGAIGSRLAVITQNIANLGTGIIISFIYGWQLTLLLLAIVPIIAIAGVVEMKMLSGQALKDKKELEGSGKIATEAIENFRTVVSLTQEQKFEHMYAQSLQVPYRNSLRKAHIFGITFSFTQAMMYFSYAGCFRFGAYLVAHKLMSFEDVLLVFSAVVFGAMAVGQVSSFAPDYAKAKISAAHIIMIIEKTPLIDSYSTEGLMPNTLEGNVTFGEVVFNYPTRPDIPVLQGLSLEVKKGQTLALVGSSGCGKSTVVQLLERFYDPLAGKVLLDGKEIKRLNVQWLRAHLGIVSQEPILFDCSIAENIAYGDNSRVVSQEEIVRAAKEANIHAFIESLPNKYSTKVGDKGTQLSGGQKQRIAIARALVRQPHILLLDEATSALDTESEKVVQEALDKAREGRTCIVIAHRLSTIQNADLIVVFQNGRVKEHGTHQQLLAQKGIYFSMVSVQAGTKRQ

SMILES	survival [1]	fold change ([2]; stronger effect = lower value)	fold change [2, 6]	cell count [2, 7]	cell count [2, 8]	fluorescence slope change [3]	parasite load remaining [4]	viability [4]	fold change [2, 9]	fold fluorescence [5]
OC[C@H]1O[C@@H](n2cnc3cc(Cl)c(Cl)cc32)C(O)[C@H]1O (stereo partly drawn)	56.1 (inactive)	0.916 (inactive)	0.917	1540	1680					
C[C@@H]1NCCc2cc(O)c(O)cc21	6 (inactive)		1.51	8760	10400	-10.9% (inactive)	75.9% (inactive) and 47.5% (inactive)	120% and 73.8%	0.841 (inactive)	
COc1ccn(C)c(=O)c1C#N	4.25 (inactive)	0.883 (inactive)	1.32	9150	10400		84.9% (inactive)	97.3%		
CCCCC/C=C\C/C=C\C/C=C\C/C=C\CCCC(=O)NCCc1ccc(O)c(O)c1	69.6 (inactive)		1.09	5250	5510				0.953 (inactive)	
CC(=O)O[C@H]1C[C@H](O[C@H]2[C@@H](O)C[C@H](O[C@H]3[C@@H](O)C[C@H](O[C@H]4CC[C@@]5(C)[C@H](CC[C@]6(C)[C@]5(C)C[C@@H](O)[C@]5(C)[C@@H](C7=CC(=O)OC7)CC[C@@]56O)C4)O[C@@H]3C)O[C@@H]2C)O[C@H](C)[C@H]1O[C@@H]1O[C@H](CO)[C@@H](O)[C@H](O)[C@H]1O			1.14	808	815		0.31% (inactive)	66.6%	0.992 (inactive)	
CC[C@H]1C2C[C@H]3[C@@H]4N(C)c5ccccc5C45C[C@H](C2[C@H]5O)N3[C@@H]1O (stereo partly drawn)			1.31	8780	10400		126% (inactive)	98.7%	0.84 (inactive)	
C=C1[C@@H](O)[C@]23C[C@@H]1[C@@H](O)C[C@H]2[C@@]12C4[C@@H]3C[C@@H]1[C@@](C)(CC[C@@H]2O)CN4CC			0.861	8910	9970		76.8% (inactive)	104%	0.894 (inactive)	
CCN1C[C@]2(C)CC[C@H](O)[C@]34C1[C@H](C[C@H]23)[C@@]1(O)C[C@H](OC)[C@H]2C[C@@H]4[C@@H]1C2O (stereo partly drawn)			1.17	9000	10400		57.3% (inactive)	100%	0.863 (inactive)	
CO[C@H](C)C(O)(C(=O)OCC1=CCN2CC[C@H](O)[C@@H]12)C(C)C (stereo partly drawn)			1.23	8290	9440		69.7% (inactive)	101%	0.879 (inactive)	
CC1=CC(=O)C2=C(C)C[C@H](O)[C@@H]3[C@H](OC(=O)[C@H]3C)[C@@H]12	7.92 (inactive)	0.829 (inactive)	1.6	8050	9720		98.5% (inactive)	100%		
C[N+]1=Cc2cc3c(cc2CC1)OCO3			1.08	9060	9880		30.1% (inactive)	46.5%	0.917 (inactive)	
CCN1C[C@]2(COC)C(O)C[C@H](OC)[C@]34C1[C@H]([C@H](OC)[C@H]23)[C@]1(OC(C)=O)[C@H]2[C@@H](OC(=O)c3ccccc3)[C@@](O)(C[C@H]24)[C@@H](OC)[C@@H]1O (stereo partly drawn)										4.31 [at 77.4 µM] (inactive)
CC[C@@H](C)C(=O)O[C@H]1[C@H](O)[C@H]2[C@@H](CN3C[C@@H](C)CC[C@H]3[C@@]2(C)O)C2C[C@]34O[C@@]5(O)[C@@H](OC(=O)[C@](C)(O)CC)CC[C@@]3(C)[C@@H]5[C@@H](OC(C)=O)[C@@H](OC(C)=O)[C@H]4[C@@]21O (stereo partly drawn)			1.61	9180	10200		119% (inactive)	111%	0.898 (inactive)	
CCN1C[C@]2(COC)CC[C@H](O)[C@]34C1[C@](O)([C@@H](OC)[C@H]23)[C@@]1(O)C[C@H](OC)[C@H]2C[C@@H]4[C@@H]1[C@H]2OC			0.967	9200	10600		79.1% (inactive)	102%	0.871 (inactive)	
C[C@H]1O[C@@H](OC2CC[C@]3(C=O)[C@H]4CC[C@]5(C)[C@@H](C6=CC(=O)OC6)CC[C@]5(O)[C@@H]4CC[C@]3(O)C2)C[C@H](O)[C@@H]1O (stereo partly drawn)			1.73	1040	1440		0.83% (inactive)	69.5%	0.718 (inactive)	
COc1ccc(C[C@@H]2NC[C@@H](O)[C@@H]2OC(C)=O)cc1	0.25 (inactive)	0.95 (inactive)	1.1	1100	1160		4.56% (inactive)	32.9%		
CN1[C@@H]2CC(=O)C[C@H]1[C@H](O)C2			0.592	8350	9140		87.8% (inactive)	81.1%	0.914 (inactive)	
CN1CCC2=C[C@H](O)[C@H]3OC(=O)c4cc5c(cc4[C@H]3[C@@H]21)OCO5			1.04	6350	7210		42.8% (inactive)	96.9%	0.881 (inactive)	
C=C[C@]12CN(C)[C@@H]3[C@H]4COC(CC41)[C@]1(C(=O)Nc4ccccc41)[C@@H]32			1.55	8470	10000		100% (inactive)	94.8%	0.845 (inactive)	
CN1C[C@H](C(=O)N[C@]2(C)C[C@@]3(O)C4CCCN4C(=O)[C@H](Cc4ccccc4)N3C2=O)C=C2c3cccc4[nH]cc(c34)C[C@H]21 (stereo partly drawn)			6.73	10900	13000		49.1% (inactive)	102%	0.836 (inactive)	
CC(Cc1ccccc1)NCCC(c1ccccc1)c1ccccc1 (stereo not drawn) (tested in a mixture with another compound)		0.804 (inactive)	1.52	5460	6790		65.1% (inactive)	77.8%		

SMILES	survival [1]	fold change ([2]; stronger effect = lower value)	fold change [2, 6]	cell count [2, 7]	cell count [2, 8]	fluorescence slope change [3]	parasite load remaining [4]	viability [4]	fold change [2, 9]	fold fluorescence [5]
COc1cc(C(=O)OC2C[C@H]3CC[C@@H](C2)N3C)ccc1O (stereo partly drawn)		0.903 (inactive)	1.48	8240	9120		90.6% (inactive)	98.9%		
COC1=CC(=O)O[C@@H](/C=C/c2ccccc2)C1	16.6 (inactive)	0.899 (inactive)	1.34	8920	9920		26.1% (inactive) and 89.1% (inactive)	46.2% and 90.2%		
COc1ccc(C(=O)OC2C[C@H]3CC[C@H](C2)N3C)cc1OC (stereo partly drawn)			1.53	9600	10800		72.9% (inactive)	108%	0.888 (inactive)	
CN1C2CCCC1CC(=O)C2	10.2 (inactive)		1.28	9180	10300		169% (inactive) and 77.1% (inactive)	110% and 77.5%	0.891 (inactive)	
C[C@H]1CC[C@@H]2[C@@H](C)[C@H]3[C@H](C[C@H]4[C@@H]5CC=C6C[C@@H](O[C@@H]7O[C@H](CO)[C@H](O)[C@H](O[C@@H]8O[C@H](CO)[C@@H](O)[C@H](O)[C@H]8O)[C@H]7O[C@@H]7O[C@@H](C)[C@H](O)[C@@H](O)[C@H]7O)CC[C@]6(C)[C@H]5CC[C@]34C)N2C1			1.19	8230	8880		143% (inactive)	114%	0.926 (inactive)	
CO[C@H]1C=C2CCN(C)[C@H]2C2c3cc4c(cc3C(=O)O[C@@H]21)OCO4 (stereo partly drawn)			0.836	9140	9770		64.2% (inactive)	100%	0.936 (inactive)	
COc1cc2c(cc1O)[C@@H]1Cc3ccc(OC)c(O)c3CN1CC2			1.3	2600	3330		152% (inactive)	92.5%	0.78 (inactive)	
COc1cc2c3cc1Oc1cc(ccc1O)C[C@@H]1c4c(cc(OC)c(O)c4Oc4cccc(c4)C[C@@H]3N(C)CC2)CC[N+]1(C)C	7.17 (inactive)		1.32	8210	9980		52.1% (inactive) and 85.1% (inactive)	113% and 81.4%	0.822 (inactive)	
CCN1C[C@]2(C)CC[C@H](OC)[C@@]34C1[C@]1(OCO[C@@]15C[C@H](OC)[C@H]1C[C@]3(O)[C@@H]5[C@H]1OC)[C@@H](OC(C)=O)[C@H]24			0.675	10000	10500		91.7% (inactive)	96.9%	0.951 (inactive)	
CN(C)[C@@H]1C(=O)C(C(N)=O)=C(O)[C@@]2(O)C(=O)C3=C(O)c4c(O)ccc(Cl)c4[C@@](C)(O)C3C[C@@H]12 (stereo partly drawn)			1.43	7670	9260		51% (inactive)	46.7%	0.828 (inactive)	
COc1cc2c(c(OC)c1OC)-c1ccc(O)c(=O)cc1[C@@H](N)CC2			1.33	5720	6460		106% (inactive)	105%	0.884 (inactive)	
C=C1[C@@H]2CC[C@H]3[C@]4(C)C[C@H](O[C@H]5O[C@H](CO)[C@@H](OS(=O)(=O)O)[C@H](OS(=O)(=O)O)[C@H]5OC(=O)CC(C)C)C[C@@H](C(=O)O)[C@H]4CC[C@]3(C2)[C@H]1O			0.935	8890	10100		72.2% (inactive)	97.4%	0.879 (inactive)	
c1cncc([C@H]2CCCCN2)c1			1.12	8860	9960		92.6% (inactive)	99.3%	0.89 (inactive)	
CCCCCCCCCCCCCCCCOC[C@H](O)COP(=O)([O-])OCC[N+](C)(C)C										3.83 (inactive)
CCN1C[C@]2(COC)CC[C@H](OC)[C@@]34C1[C@]1(OCO[C@@]15C[C@H](OC)[C@H]1C[C@@H]3[C@@H]5[C@H]1OC)[C@@H](O)[C@H]24			1.35	8580	10200		79.2% (inactive)	96.3%	0.844 (inactive)	
O=c1ccc2cc(OC3O[C@H](CO)[C@@H](O)[C@H](O)[C@H]3O)c(O)cc2o1 (stereo partly drawn)			0.932	9360	9590		70.5% (inactive)	96.1%	0.976 (inactive)	
CCN1C[C@]2(COC)CC[C@H](O)[C@]34C1[C@H](C[C@H]23)[C@@]1(O)C[C@H](OC)[C@H]2C[C@@H]4[C@@H]1[C@H]2OC(C)=O			0.467	9850	10200		81.9% (inactive)	71.5%	0.961 (inactive)	
COC1=CC(=O)O[C@H](/C=C/c2ccccc2)C1										3.69 [at 217.1 µM] (inactive)
C[C@@H]1O[C@@H](O[C@@H]2C=C3CCC4C(CC[C@]5(C)[C@@H](c6ccc(=O)oc6)CC[C@]45O)[C@@]3(C)CC2)[C@H](O)[C@H](O)[C@H]1O (stereo partly drawn)			0.74	696	460		0.58% (inactive)	13.4%	1.51 (inactive)	
NCCC(O)C(=O)N[C@@H]1C[C@H](N)[C@@H](OC2O[C@H](CN)[C@@H](O)[C@H](O)[C@H]2N)[C@H](OC2O[C@H](CO)C(O)[C@H]2O)[C@H]1O (stereo partly drawn)			1.54	7990	9800		106% (inactive)	91%	0.815 (inactive)	
C[C@H]1CCC2(NC1)O[C@H]1C[C@H]3[C@@H]4CC[C@H]5C[C@@H](O[C@@H]6O[C@H](CO)[C@H](O[C@@H]7O[C@H](CO)[C@@H](O)[C@H](O[C@@H]8OC[C@@H](O)[C@H](O)[C@H]8O)[C@H]7O[C@@H]7O[C@H](CO)[C@@H](O)[C@H](O)[C@H]7O)[C@H](O)[C@H]6O)CC[C@]5(C)[C@H]4CC[C@]3(C)[C@H]1[C@@H]2C (stereo partly drawn)			0.652	430	564		1.56% (inactive)	9.75%	0.761 (inactive)	
